From ChEMBL document CHEMBL3988442, “University of Dundee, Small-Polar-MMV Screening Library” (2021)
Among all 48,000 compounds or so, about 13,000 (27%) showed an effect of 50% or more. This is one part of the list.

What follows are compounds tested on Wolbachia pipientis (assay: Anti-Wolbachia Cell-Based Screen). Details: 5 µM.
Assay type: functional
Set-up: scale not given: in the data most compounds retested in dose-response had high values

Row | Structure (SMILES) | Percent Effect
1 | COCC1Cn2nnc(-c3cnn(C)c3)c2CN1Cc1ccco1.O=C(O)C(F)(F)F (stereo not drawn) | -7.435%
2 | O=C(NC1(c2nccs2)CCCC1)c1cc(C2CC2)on1 | -6.868%
3 | CCOc1cc(CNC(C)c2sccc2C)ccn1 (stereo not drawn) | 3.225%
4 | COCCN1CCc2ncc(CN(C)C)n2CC1 | -10.98%
5 | CN1CCOC(CNCc2cccc(OC(F)(F)F)c2)C1 (stereo not drawn) | 76.13%
6 | O=C(NCc1ccccn1)c1cc2n(n1)CCNC2 | 99.68%
7 | COc1cccc(CNc2cc(C)nc(-c3ccncc3)n2)c1O | -14.65%
8 | CCn1cc(CN2CCCN(C(=O)C3(C)CCOCC3)CC2)cn1 | 8.44%
9 | CC1CCCN(CCNC(=O)c2cncnc2C(C)C)C1 (stereo not drawn) | 11.51%
10 | COC(=O)C(C)(C)NC(=O)c1cc(COc2ccccc2OC)[nH]n1 | -6.385%
11 | CN(CC(=O)N1CCCC1)C(=O)c1cccn1CCc1ccccc1 | -6.272%
12 | CC1CCN(Cc2cc(=O)[nH]c(=O)[nH]2)CC1 | -40.44%
13 | Cc1oc(C(=O)O)cc1S(=O)(=O)Nc1c(F)cccc1-n1cccn1 | -6.217%
14 | CN(C)C(=O)N1C[C@@H]2CC[C@H](C1)N(C/C=C/c1ccc(F)cc1)C2 | 7.662%
15 | Cc1cnn(CC2CCCCN2CC(=O)N(C)Cc2ccc(C)o2)c1 (stereo not drawn) | -2.749%
16 | CN(CC1(O)CCCC1)C(=O)c1cccc(Nc2cnccn2)c1 | 136.4%
17 | CCC(C)NC(=O)Cn1ncc2c1c(C)nn2CC (stereo not drawn) | 78.16%
18 | O=C1CC(N(C(=O)c2csc(-c3ccccc3)n2)C2CC2)C(=O)N1 (stereo not drawn) | -6.994%
19 | CC1(C)CN(C(=O)CC2CCS(=O)(=O)CC2)C[C@]1(C)O | 8.618%
20 | OC1CCN(Cc2ccc(CNc3ccc(Cl)cn3)cc2)CC1 | -3.648%
21 | Cc1ccc(C2CCCCCN2Cc2cn(C)nc2C)s1 (stereo not drawn) | 10.12%
22 | CC(C)c1nc(C2CCCN(C(=O)Cc3cccnc3)C2)no1 (stereo not drawn) | -1.83%
23 | CC(C)(CO)Nc1cc(-c2ccccc2)ncn1 | 83.59%
24 | CC(=O)NCCNCC1(O)CCCN(CCC2CCCCC2)C1=O (stereo not drawn) | -25.88%
25 | CS(=O)(=O)Nc1cccc(CNC(=O)CCc2ccsc2)c1 | -4.988%

Row | Structure (SMILES) | Percent Effect
26 | Cc1cnc(C(=O)N2CC[C@H]3C[C@@H](c4nc(C)cs4)O[C@@H]3C2)cn1 | -16.87%
27 | COc1ccc(CNC(=O)N2CCN(C)[C@@H]3CS(=O)(=O)C[C@@H]32)cc1 | 5.272%
28 | COCCNC(=O)[C@@H](C)[C@@H]1CCc2c(C)cc(OCC(=O)O)c(C)c2C1 | -3.996%
29 | O=c1cc(-c2ccncc2)nc(-c2ccc(CN3CC[C@H](O)C3)cc2)[nH]1 | 9.166%
30 | CN(Cc1cnccn1)C(=O)c1ccc(CSc2nnc[nH]2)o1 | -27.79%
31 | Cc1cc(N(C)C)cc(C2CCN(S(=O)(=O)c3cccnc3)C2)n1 (stereo not drawn) | 129.7%
32 | COc1ccc2c(c1)C(=O)N(C)C1(CCN(C(=O)OC(C)(C)C)CC1)N2 | -17.46%
33 | O=C(O)c1ccc(S(=O)(=O)Nc2ccc(Cl)c(F)c2)c(F)c1 | 4.995%
34 | Cc1cc(N2CCC3(CCCN(CCO)C3=O)C2)nc(C)c1C#N (stereo not drawn) | 111%
35 | COc1ccc(CCNC(=O)C2CCCOC2)c(Cl)c1 (stereo not drawn) | 0.5663%
36 | CCc1ccccc1C(=O)N1C[C@@H](CN2CCOCC2)[C@@H](CO)C1 | -4.214%
37 | Cc1cnccc1N1CCCN(C(=O)CCCS(N)(=O)=O)CC1 | 5.967%
38 | CCN(C)S(=O)(=O)N1CCC(C(O)c2ccc(F)cc2)CC1 (stereo not drawn) | -5.224%
39 | Cn1ncc2c(NCC(=O)N3CCNCC3)nc(C(C)(C)C)nc21 | -6.319%
40 | COCCC(=O)N1CCC(c2cncc(Oc3cccnc3)n2)CC1 | 116.7%
41 | O=C(O)C(F)(F)F.O=C(O)C(F)(F)F.c1ccc(CN2CCCn3nnc(COc4ccccn4)c3C2)nc1 | -12.56%
42 | CC(=O)N1CCC2(CC1)CN(CC(C)C)CC21CCNC1=O.O=C(O)C(F)(F)F (stereo not drawn) | -42.64%
43 | CCCc1nnc(N2CCC(N3CCCC(O)C3)CC2)o1 (stereo not drawn) | 11.24%
44 | O=C(N[C@H]1CN(C2CCOCC2)C[C@@H]1C1CC1)c1ccon1 | -9.557%
45 | Cc1cc(C)c(C(=O)N2CCC3(CCCN(CC(C)(C)C)C3)C2)[nH]1 (stereo not drawn) | -1%
46 | O=C(NCC1COCc2c(-c3ccncc3)nnn2C1)[C@H]1CCCO1.O=C(O)C(F)(F)F (stereo partly drawn) | 13.14%
47 | Cc1nc(C)n(C2CCCN(C(=O)CCCNc3ncccn3)C2)n1 (stereo not drawn) | 110%
48 | COc1ccc(F)c(F)c1CN1CCC2(CC1)[C@H](O)C[C@@H]2OCCN | 1.725%
49 | Cc1ccc(S(=O)(=O)N2CSCC2C(=O)N(C)C2CC2)cc1Cl (stereo not drawn) | 4.535%
50 | Cn1c(-c2ccc(F)cc2)cn2cc(C(=O)N3CCC(N)C3)nc2c1=O (stereo not drawn) | -3.321%

Row | Structure (SMILES) | Percent Effect
51 | CSc1cccc(CN(C)C(=O)C2CC(=O)N(CCN(C)C)C2)c1 (stereo not drawn) | 0.2115%
52 | Cc1cccc2c1nc1n2[C@@H](CNC(=O)CCC(=O)O)COC1 | -14.2%
53 | Cc1cc(C(C)NC(=O)c2c[nH]c(=O)c(Cl)c2)c(C)o1 (stereo not drawn) | -8.782%
54 | Cc1nn(C)c(N2CCOCC2)c1CNC1CCN(C(C)(C)C)CC1 | -15.17%
55 | Cc1ccc(CN2CCCC(c3cncc(C)n3)C2)cn1 (stereo not drawn) | 118.4%
56 | CN1CSC[C@H]1C(=O)N1CCN(Cc2cccc(Cl)c2)CC1 | -11.1%
57 | CN(C)CC1CN(Cc2cccc(C#N)c2)Cc2nccn2C1.O=C(O)C(F)(F)F.O=C(O)C(F)(F)F (stereo not drawn) | 95.93%
58 | CC(C)c1cnc(CN2C(=O)CC3(CCSC3)C2=O)o1 (stereo not drawn) | 17.31%
59 | Cn1ncc(C(=O)N2CCCC(n3cccn3)C2)c1C1CC1 (stereo not drawn) | 3.227%
60 | COc1ncccc1NC(=O)N(Cc1ccco1)C1CC1 | 106.8%
61 | O=C(O)C(F)(F)F.O=C(c1cscn1)N1CCC2(CCN(Cc3nccs3)CC2)C1 | 11.65%
62 | Cc1ncncc1C(=O)N1CCCN(Cc2nccn2C(C)C)CC1 | -12.73%
63 | CC(=O)N1CCO[C@@H]2CN(C(=O)NCc3ccccc3)CC[C@@H]2C1 | 88.95%
64 | CC1CCN(C(=O)NCC(=O)N(C)CC(F)(F)F)C1 (stereo not drawn) | 103.3%
65 | CNC(=O)COC1COC2(CCN(Cc3cccnc3OC)CC2)C1.O=C(O)C(F)(F)F (stereo not drawn) | 91.78%
66 | CC(C)OCCC(=O)Nc1cc(C(=O)N(C)C(C)C)ccc1Cl | -18.48%
67 | c1cnn(CC2CCCN2c2ncnc3c2CCC3)c1 (stereo not drawn) | -39.95%
68 | Cc1cc(C)n(CC2CCCCN2CCCS(=O)(=O)N(C)C)n1 (stereo not drawn) | 4.04%
69 | CCc1nn2c(=N)c(C#N)n[nH]c2c1-c1ccc(OC)cc1 | 103%
70 | Cc1cccc(-n2nc(CC(C)C)nc2CS(C)(=O)=O)c1 | 2.26%
71 | O=C(NCCCn1ccnc1)NCC(c1ccco1)N1CCCCC1 (stereo not drawn) | 152.2%
72 | Cc1nc(CCN)cc(N(C)Cc2nc3ccc(F)cc3[nH]2)n1 | -5.934%
73 | COc1c(CNCc2cccc(CN(C)C)c2)c(C)nn1C.Cl | -1.675%
74 | Cc1ccc(N(CC(=O)NCc2nnc3n2CCC3)S(C)(=O)=O)cc1 | -5.606%
75 | COCCNS(=O)(=O)c1cccc2c1CN(C(=O)c1ccccc1)CC2 | 14.65%

Row | Structure (SMILES) | Percent Effect
76 | Cc1ccc(S(=O)(=O)n2ccc(C(=O)NCC(F)(F)F)c2)cc1 | 31.33%
77 | Cc1noc(C)c1CCC(=O)N1CCOCC1CC(=O)N1CCCC1 (stereo not drawn) | 72.16%
78 | Cc1cc2cc(C(=O)N3CCN(CCO)[C@@H]4CS(=O)(=O)C[C@@H]43)ccc2o1 | -0.6581%
79 | COc1ccccc1CN1CCCC(n2cccn2)C1 (stereo not drawn) | -0.1221%
80 | COC(=O)CNC(=O)CC1COc2ccc(C(=O)N(C)C)cc2N1C (stereo not drawn) | -21.78%
81 | CN(C)C(=O)Cc1nc(CN2CCCC2Cn2cccn2)cs1 (stereo not drawn) | -60.87%
82 | CN(CCO)Cc1cc(Cl)ccc1OCC(O)CN1CCCCCC1 (stereo not drawn) | 92.98%
83 | CCCC1(CO)CCCN(c2ncccc2F)C1 (stereo not drawn) | -3.484%
84 | CCCn1ncnc1C(C)NC(=O)C1CCN(C(C)C)CC1 (stereo not drawn) | -2.448%
85 | CC(C)Nc1ncc(-c2ccncc2)c([C@@H]2CCCO2)n1 | 174%
86 | O=C(NCc1ccc(CN2CCCC2)cc1)NC1(CO)CCCC1 | -3.44%
87 | CC(=O)N1CC(C)CN(C(=O)c2cnccn2)c2ccccc21 (stereo not drawn) | 97.68%
88 | CCOCC(=O)NCC1CCN(Cc2ccsc2)CC1 | 164%
89 | COc1ccc(C(=O)N2C[C@@H](O)[C@H](NCCc3ncccc3C)C2)cc1 | 97.07%
90 | Cc1ccsc1-c1nccn1CCN1CCCCC1CO (stereo not drawn) | 8.185%
91 | Cl.NC(C(=O)N1CCSc2ccccc2C1)c1ccccc1 (stereo not drawn) | 93.09%
92 | CCc1cnc(C)nc1NCC(O)CN1CCCCCC1 (stereo not drawn) | -1.473%
93 | Cc1ccc2cc(C3(O)CCN(C(=O)CN4CCCC4)CC3)ccc2n1 | -0.9065%
94 | N#CC1(C(=O)N2CCC(Nc3cccnn3)CC2)CCCCC1 | -1.01%
95 | CN1CCC(N(C)CCC(=O)N2CCN(Cc3cccc(F)c3)CC2)C1 (stereo not drawn) | -12.08%
96 | CCN1CCc2c(c(COC)nn2C)C1 | -29.06%
97 | CCOCc1cnc2n1CCN(C(=O)Cc1ccccn1)C2C.O=C(O)C(F)(F)F (stereo not drawn) | -0.9872%
98 | Cc1nnc(CN(Cc2ccc3c(c2)OCO3)C2CCCCC2)o1 | 129.8%
